Test results reported in ChEMBL document CHEMBL1961873, “Compounds: GSK PKIS; Assays: Nanosyn kinase panel” (2012).

Legend:
[1] = biological target: T1, Tyrosine-protein kinase receptor TYRO3 (Homo sapiens) (UniProt Q06418); settings: at 1 µM
T1 sequence (whole entry): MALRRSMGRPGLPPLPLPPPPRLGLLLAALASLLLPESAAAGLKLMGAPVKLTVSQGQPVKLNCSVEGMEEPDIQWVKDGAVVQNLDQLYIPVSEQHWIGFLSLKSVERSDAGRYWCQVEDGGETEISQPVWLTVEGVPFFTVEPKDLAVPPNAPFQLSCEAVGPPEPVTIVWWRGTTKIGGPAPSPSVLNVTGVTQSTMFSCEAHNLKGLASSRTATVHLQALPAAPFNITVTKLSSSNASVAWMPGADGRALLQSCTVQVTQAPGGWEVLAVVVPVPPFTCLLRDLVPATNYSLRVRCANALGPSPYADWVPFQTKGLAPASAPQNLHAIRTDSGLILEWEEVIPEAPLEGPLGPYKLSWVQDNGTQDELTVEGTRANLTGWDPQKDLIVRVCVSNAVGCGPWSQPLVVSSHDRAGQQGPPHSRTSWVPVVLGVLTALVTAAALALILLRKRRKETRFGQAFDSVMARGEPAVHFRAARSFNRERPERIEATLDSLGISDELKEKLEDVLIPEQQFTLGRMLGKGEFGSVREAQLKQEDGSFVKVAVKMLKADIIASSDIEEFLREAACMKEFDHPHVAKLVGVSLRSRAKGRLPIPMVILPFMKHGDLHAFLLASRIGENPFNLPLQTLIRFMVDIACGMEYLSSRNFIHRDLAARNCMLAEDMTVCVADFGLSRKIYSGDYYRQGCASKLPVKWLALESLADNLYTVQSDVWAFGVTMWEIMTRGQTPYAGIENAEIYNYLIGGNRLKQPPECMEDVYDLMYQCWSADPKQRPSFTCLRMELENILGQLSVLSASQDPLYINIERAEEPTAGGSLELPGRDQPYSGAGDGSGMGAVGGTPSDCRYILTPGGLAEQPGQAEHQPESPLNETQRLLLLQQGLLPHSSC

[2] = biological target: Tyrosine-protein kinase Yes (Homo sapiens) (UniProt P07947); settings: at 0.1 µM
[3] = biological target: Tyrosine-protein kinase Yes (Homo sapiens) (UniProt P07947); settings: at 1 µM
[4] = biological target: T2, Tyrosine-protein kinase ZAP-70 (Homo sapiens) (UniProt P43403); settings: at 0.1 µM
T2 sequence (whole entry): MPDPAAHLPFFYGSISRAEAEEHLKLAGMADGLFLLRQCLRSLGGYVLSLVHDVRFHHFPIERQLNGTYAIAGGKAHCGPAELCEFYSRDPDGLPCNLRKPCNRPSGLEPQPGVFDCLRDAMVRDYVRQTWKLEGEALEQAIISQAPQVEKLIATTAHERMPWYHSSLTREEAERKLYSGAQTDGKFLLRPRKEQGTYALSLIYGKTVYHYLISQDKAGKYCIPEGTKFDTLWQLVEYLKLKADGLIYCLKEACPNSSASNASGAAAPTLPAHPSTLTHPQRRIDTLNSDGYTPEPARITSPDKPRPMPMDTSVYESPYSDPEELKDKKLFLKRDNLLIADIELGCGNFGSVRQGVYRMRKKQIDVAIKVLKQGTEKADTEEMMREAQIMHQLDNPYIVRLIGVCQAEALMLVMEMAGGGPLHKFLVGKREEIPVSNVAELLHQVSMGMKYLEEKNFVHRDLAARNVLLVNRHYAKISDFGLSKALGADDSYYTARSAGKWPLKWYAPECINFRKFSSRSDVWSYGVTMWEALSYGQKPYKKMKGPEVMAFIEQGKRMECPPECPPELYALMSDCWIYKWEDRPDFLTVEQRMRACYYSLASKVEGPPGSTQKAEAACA

[5] = biological target: T2, Tyrosine-protein kinase ZAP-70 (Homo sapiens); settings: at 1 µM
[6] = biological target: Serine/threonine-protein kinase B-raf (Homo sapiens) (UniProt P15056); settings: at 0.1 µM
[7] = biological target: Serine/threonine-protein kinase B-raf (Homo sapiens) (UniProt P15056); settings: at 1 µM
[8] = system: Serine/threonine-protein kinase B-raf (Homo sapiens), P15056 [V600E]; settings: at 0.1 µM
[9] = system: Serine/threonine-protein kinase B-raf (Homo sapiens), P15056 [V600E]; settings: at 1 µM
[10] = biological target: RAF proto-oncogene serine/threonine-protein kinase (Homo sapiens) (UniProt P04049); settings: at 0.1 µM
[11] = biological target: RAF proto-oncogene serine/threonine-protein kinase (Homo sapiens) (UniProt P04049); settings: at 1 µM
[12] = biological target: T3, Interleukin-1 receptor-associated kinase 4 (Homo sapiens) (UniProt Q9NWZ3); settings: at 0.1 µM
T3 sequence (whole entry): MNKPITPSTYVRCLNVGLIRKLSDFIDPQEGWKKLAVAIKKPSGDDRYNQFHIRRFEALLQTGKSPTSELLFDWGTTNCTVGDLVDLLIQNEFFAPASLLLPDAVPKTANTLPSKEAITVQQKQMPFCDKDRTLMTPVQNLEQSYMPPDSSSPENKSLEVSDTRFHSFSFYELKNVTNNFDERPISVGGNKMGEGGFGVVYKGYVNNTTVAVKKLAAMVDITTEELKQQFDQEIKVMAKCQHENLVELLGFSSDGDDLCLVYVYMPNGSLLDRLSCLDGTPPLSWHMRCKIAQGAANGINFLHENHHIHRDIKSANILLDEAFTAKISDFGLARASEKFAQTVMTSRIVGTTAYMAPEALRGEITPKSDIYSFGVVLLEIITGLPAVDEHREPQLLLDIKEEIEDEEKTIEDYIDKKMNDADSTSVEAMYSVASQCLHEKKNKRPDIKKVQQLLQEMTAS

[13] = biological target: T3, Interleukin-1 receptor-associated kinase 4 (Homo sapiens); settings: at 1 µM
[14] = biological target: Leucine-rich repeat serine/threonine-protein kinase 2 (Homo sapiens) (UniProt Q5S007); settings: at 0.1 µM
[15] = biological target: Leucine-rich repeat serine/threonine-protein kinase 2 (Homo sapiens) (UniProt Q5S007); settings: at 1 µM
[16] = system: Leucine-rich repeat serine/threonine-protein kinase 2 (Homo sapiens), Q5S007 [G2019S]; settings: at 0.1 µM
[17] = system: Leucine-rich repeat serine/threonine-protein kinase 2 (Homo sapiens), Q5S007 [G2019S]; settings: at 1 µM

Serine/threonine-protein kinase B-raf (Homo sapiens), sequence (P15056 whole entry): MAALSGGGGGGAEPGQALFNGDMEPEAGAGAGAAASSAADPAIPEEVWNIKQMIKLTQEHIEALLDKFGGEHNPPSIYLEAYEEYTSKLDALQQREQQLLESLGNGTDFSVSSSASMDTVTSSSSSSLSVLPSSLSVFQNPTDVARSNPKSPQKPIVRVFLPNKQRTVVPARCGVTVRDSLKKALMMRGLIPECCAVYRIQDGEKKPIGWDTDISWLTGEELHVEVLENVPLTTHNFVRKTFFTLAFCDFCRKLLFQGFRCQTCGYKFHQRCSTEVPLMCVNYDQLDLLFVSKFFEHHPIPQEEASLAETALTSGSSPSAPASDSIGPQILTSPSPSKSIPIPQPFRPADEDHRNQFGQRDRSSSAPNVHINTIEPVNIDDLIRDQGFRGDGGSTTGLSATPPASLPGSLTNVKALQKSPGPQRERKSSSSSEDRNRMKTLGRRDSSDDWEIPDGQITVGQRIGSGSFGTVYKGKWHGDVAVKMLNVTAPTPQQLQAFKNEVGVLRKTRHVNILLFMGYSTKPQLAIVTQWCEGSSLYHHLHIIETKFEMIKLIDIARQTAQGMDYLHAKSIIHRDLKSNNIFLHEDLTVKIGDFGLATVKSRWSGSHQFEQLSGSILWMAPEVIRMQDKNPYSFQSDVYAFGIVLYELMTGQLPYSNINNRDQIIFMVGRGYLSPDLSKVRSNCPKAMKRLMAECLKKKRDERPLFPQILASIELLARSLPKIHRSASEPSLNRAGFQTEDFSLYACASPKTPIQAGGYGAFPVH
RAF proto-oncogene serine/threonine-protein kinase (Homo sapiens), sequence (P04049 whole entry): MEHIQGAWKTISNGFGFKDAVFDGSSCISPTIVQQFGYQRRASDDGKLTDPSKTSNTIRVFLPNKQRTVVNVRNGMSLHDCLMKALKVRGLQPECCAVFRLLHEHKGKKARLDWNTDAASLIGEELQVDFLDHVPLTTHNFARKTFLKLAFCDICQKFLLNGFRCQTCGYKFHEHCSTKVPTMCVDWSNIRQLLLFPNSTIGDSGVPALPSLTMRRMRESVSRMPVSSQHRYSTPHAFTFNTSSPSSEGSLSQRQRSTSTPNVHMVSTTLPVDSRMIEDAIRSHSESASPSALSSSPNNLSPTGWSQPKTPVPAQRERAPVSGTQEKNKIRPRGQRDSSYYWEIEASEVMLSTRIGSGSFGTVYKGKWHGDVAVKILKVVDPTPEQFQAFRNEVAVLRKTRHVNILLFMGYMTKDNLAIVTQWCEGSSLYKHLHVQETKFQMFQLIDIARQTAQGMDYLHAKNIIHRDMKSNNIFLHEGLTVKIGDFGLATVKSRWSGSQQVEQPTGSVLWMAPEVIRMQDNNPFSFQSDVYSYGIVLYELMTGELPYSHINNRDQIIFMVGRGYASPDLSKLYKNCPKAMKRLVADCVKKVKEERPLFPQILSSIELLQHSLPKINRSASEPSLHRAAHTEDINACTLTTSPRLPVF
Leucine-rich repeat serine/threonine-protein kinase 2 (Homo sapiens), Q5S007 [G2019S], sequence (Q5S007 whole entry G2019S): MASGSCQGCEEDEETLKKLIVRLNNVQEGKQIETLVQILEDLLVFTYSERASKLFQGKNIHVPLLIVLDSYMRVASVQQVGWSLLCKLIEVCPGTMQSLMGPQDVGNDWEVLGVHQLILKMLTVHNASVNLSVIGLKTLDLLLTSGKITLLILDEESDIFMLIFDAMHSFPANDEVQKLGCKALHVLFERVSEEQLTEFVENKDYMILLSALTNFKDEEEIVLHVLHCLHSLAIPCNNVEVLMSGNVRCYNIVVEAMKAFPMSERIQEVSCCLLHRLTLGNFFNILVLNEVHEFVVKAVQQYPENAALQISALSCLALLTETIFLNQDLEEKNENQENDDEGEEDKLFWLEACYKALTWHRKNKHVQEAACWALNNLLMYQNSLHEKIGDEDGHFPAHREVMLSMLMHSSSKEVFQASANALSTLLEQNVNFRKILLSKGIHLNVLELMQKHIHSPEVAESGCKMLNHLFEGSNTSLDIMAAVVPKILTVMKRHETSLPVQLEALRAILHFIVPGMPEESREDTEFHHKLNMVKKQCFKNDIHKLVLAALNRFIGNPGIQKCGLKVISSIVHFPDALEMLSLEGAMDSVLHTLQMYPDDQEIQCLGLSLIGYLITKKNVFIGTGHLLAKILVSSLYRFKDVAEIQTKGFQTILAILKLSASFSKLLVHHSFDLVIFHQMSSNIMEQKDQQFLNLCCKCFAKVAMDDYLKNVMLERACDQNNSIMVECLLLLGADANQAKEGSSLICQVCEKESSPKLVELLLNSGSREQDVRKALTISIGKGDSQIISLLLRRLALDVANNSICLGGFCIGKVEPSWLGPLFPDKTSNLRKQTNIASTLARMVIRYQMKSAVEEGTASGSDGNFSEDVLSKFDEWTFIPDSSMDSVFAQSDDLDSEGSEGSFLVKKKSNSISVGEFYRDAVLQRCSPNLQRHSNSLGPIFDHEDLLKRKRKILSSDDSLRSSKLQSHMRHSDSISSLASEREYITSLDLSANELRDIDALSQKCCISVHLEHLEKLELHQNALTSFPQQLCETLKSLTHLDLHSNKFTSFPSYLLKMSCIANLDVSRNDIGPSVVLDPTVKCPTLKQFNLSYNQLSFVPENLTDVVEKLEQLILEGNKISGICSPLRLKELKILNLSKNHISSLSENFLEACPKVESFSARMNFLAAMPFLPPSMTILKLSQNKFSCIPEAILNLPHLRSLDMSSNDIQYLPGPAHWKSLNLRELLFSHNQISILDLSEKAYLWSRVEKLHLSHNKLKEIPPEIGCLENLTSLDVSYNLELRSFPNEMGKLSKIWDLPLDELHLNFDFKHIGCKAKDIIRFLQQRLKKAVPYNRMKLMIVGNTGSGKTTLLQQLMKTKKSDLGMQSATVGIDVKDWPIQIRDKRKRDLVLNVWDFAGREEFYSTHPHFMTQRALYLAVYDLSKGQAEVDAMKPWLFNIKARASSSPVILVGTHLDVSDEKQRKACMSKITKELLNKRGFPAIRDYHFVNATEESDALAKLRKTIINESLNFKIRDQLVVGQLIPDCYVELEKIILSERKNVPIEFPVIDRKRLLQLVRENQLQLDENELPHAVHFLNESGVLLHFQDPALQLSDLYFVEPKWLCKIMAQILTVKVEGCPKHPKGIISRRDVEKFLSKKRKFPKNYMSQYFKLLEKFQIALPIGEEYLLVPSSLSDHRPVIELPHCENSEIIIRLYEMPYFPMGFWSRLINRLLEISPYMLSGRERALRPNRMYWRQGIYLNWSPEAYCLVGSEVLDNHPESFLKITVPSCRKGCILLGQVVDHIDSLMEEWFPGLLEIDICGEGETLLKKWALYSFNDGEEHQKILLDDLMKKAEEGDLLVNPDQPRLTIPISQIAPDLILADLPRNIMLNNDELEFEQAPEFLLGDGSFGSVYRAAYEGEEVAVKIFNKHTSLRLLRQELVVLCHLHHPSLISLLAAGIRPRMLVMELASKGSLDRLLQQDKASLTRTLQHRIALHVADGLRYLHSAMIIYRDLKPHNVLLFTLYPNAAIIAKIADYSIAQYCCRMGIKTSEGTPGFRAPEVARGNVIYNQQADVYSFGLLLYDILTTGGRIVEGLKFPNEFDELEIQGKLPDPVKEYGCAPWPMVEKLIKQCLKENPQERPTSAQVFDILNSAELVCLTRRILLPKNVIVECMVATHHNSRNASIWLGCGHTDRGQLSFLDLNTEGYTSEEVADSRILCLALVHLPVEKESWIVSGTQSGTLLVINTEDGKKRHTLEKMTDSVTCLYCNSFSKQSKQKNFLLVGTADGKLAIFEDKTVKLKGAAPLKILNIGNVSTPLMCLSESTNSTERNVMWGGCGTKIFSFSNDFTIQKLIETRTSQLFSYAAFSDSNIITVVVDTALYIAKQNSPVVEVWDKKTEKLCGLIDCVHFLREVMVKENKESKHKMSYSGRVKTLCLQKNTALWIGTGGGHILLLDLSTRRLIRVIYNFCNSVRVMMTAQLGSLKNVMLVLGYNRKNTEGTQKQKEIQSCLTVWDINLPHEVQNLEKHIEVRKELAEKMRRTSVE
Tyrosine-protein kinase Yes (Homo sapiens), sequence (P07947 2-543 limits assumed): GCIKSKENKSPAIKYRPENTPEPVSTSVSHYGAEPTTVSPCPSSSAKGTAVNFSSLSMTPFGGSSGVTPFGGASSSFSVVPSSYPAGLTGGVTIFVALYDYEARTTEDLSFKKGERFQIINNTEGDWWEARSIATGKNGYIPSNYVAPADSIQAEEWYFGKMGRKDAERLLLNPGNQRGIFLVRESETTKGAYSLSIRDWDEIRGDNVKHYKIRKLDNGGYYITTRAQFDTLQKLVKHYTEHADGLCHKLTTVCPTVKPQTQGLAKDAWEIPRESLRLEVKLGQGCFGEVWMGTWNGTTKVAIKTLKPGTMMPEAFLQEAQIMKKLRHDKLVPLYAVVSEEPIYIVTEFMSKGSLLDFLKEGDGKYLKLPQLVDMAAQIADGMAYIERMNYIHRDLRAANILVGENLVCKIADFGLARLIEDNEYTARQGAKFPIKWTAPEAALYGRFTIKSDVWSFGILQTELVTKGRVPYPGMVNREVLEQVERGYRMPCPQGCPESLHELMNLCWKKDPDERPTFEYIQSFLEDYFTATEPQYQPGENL
Serine/threonine-protein kinase B-raf (Homo sapiens), P15056 [V600E], sequence (P15056 whole entry V600E): as the sequence (P15056 whole entry) above, with V600E counted along it
Leucine-rich repeat serine/threonine-protein kinase 2 (Homo sapiens), sequence (Q5S007 whole entry): as the sequence (Q5S007 whole entry G2019S) above, with S2019G counted along it

Row | Structure (SMILES) | inhibition [1] [%] | inhibition [2] [%] | inhibition [3] [%] | inhibition [4] [%] | inhibition [5] [%] | inhibition [6] [%] | inhibition [7] [%] | inhibition [8] [%] | inhibition [9] [%] | inhibition [10] [%] | inhibition [11] [%] | inhibition [12] [%] | inhibition [13] [%] | inhibition [14] [%] | inhibition [15] [%] | inhibition [16] [%] | inhibition [17] [%]
1 | CCn1c(-c2nonc2N)nc2c(C#CC(C)(C)O)nc(OCCNC)cc21 | 3.31 | 3.64 | 3.28 | 1.77 | 1.49 | 6.22 | 7.65 | 3.6 | 3.03 | 0.76 | 0.54 | 2.16 | 3.06 | -2.14 | 0.49 | -0.46 | 2.51
2 | CS(=O)(=O)Nc1cccc(-c2ccc3c(NC(=O)C4CC4)n[nH]c3c2)c1 | 17.9 | 2.95 | 2.86 | 1.35 | 1.3 | 1.25 | 2.51 | 1.61 | 2.94 | 8.26 | 16.5 | 4.95 | 0.25 | 1.1 | 5.23 | 2.67 | 5.19
3 | NS(=O)(=O)c1ccc(Nc2cc(-c3cccc(O)c3)n[nH]2)cc1 | 9.19 | 2.39 | 5.84 | 4.04 | 6.29 | 7.97 | 8.05 | 6.98 | 6.29 | 1.44 | -1.78 | 0.88 | 2.85 | 6.39 | 12.4 | 6.39 | 17.1
4 | Cc1nc(-c2ccccc2)n2nc(NCCCN3CCOCC3)ncc12 | 2.63 | 0.53 | 6.58 | 0.35 | 0.63 | 3.54 | 7.13 | 4.13 | 4.57 | 8.88 | 3.81 | 1.72 | 1.58 | 0.1 | 5.23 | 2.23 | 6.32
5 | NC(=O)c1sc(-n2cnc3ccccc32)cc1OCc1ccccc1Br | 1.89 | 2.41 | 7.85 | -2.78 | -2.62 | 5.54 | 6.15 | 4.91 | 3.77 | 3.4 | -0.55 | 1.39 | 2.57 | 1.66 | 10.8 | 4.94 | 19.3
6 | CN(C)CCCn1c(-c2nonc2N)nc2cnccc21 | 1.97 | 0.2 | 0.44 | 1.32 | 0.96 | 5.59 | 6.07 | 5.51 | 5.34 | 7.16 | 1.81 | 4.22 | 1.99 | 3.63 | 2.14 | 2.04 | 2.51
7 | O=C(Nc1ccc(Oc2ccc3[nH]c(NC(=O)c4ccco4)nc3c2)cc1)Nc1cc(C(F)(F)F)ccc1F | 37.4 | 0.93 | 21.9 |  | -9.02 | 4.64 | 60.7 | 3.75 | 72.5 | -0.98 | 39.9 | -2.35 | 0.94 | 15.7 | 15.8 | 9.87 | 51.6
8 | COc1cc(/C=N/Nc2ncnc3c2cnn3C(C)C)ccc1O | 25.9 | 11.9 | 50.8 | 1.87 | 4.45 | 2.16 | 2.26 | 2.21 | 1.64 | 9.62 | 1.93 | 1.12 | 2.71 | 2.81 | 7.64 | 4.77 | 19.1
9 | Cc1cc(Cl)cc2c1NC(=O)C2=NNc1ccc(S(N)(=O)=O)cc1 | 3.93 | 0.95 | 2.2 | 1.82 | 1.81 | 4.13 | 1.81 | 4.19 | 2.74 | 0.2 | 3.57 | 3.1 | 1.43 | 0.71 | 2.23 | 1.78 | 4.5
10 | COc1cc2ncn(-c3cc(OCc4ccccc4S(C)(=O)=O)c(C#N)s3)c2cc1OC | 20.1 | 8.67 | 39.2 |  | 4 | 5.38 | 8.14 | 4.97 | 6.91 | 5.23 | 2.83 | -0.58 | 10.8 | 25.5 | 83.7 | 60.4 | 61.8
11 | COc1ccc2ncnc(Nc3ccc(OCc4ccccc4)cc3)c2c1 | 3.15 | 5.76 | 22.9 | 1.97 | 1.84 | 3.6 | 2.93 | 3.51 | 2.24 | -0.56 |  | 3.13 | 0.86 | 1.61 | 4.95 | 2.19 | 13.1
12 | COc1cccc(-n2nc(C)c3c(N/N=C(\C)c4ccncc4)ncnc32)c1 | 2.25 | 1.18 | 0.82 | 0.82 | 2.35 | 0.14 | -1.61 | 0.28 | -0.78 | -2.44 | -2.83 | -0.08 | 0.93 | 2.29 | 4.69 | 2.88 | 4.64
13 | CS(=O)(=O)CCNCc1nc(-c2ccc3ncnc(Nc4ccc(OCc5cccc(C(F)(F)F)c5)cc4)c3c2)cs1 | 1.66 | 1.94 | 3.56 | 1.5 | 0.78 | 1.81 | 2.12 | 2.15 | -0.18 | 0.97 | -1.38 | 0.78 | 1.16 | 1.09 | 6.41 | 3.12 | 5.01
14 | Cc1cc(-c2ccccn2)cc(C)c1/C=C/c1cncc(-c2nn[nH]n2)c1 | 0.93 | 1.13 | 11.4 | 3.62 | -2.29 | 5.62 | 12.4 | 4.7 | 5.23 | 1.48 | 0.84 | 1.97 | 2.42 | 1.5 | 10.7 | 3.32 | 8.55
15 | NC(=O)c1cccc(Nc2nccc(Nc3cccc(F)c3)n2)c1 | 57 | 4.5 | 22.5 | -0.99 | 4.21 | 0.82 | 3.59 | 1.61 | 3.25 | 0.33 | -1.43 | 0.1 | 2.52 | -0.11 | 10 | 1.9 | 18.2
16 | NS(=O)(=O)c1ccc(NC=C2C(=O)Nc3ccc4ncsc4c32)cc1 | 42.4 | 9.65 | 41.5 | 3.29 | 11.9 | 15.4 | 60.5 | 16.6 | 61.2 | 11.6 | -1.97 | 0.1 | 4.43 | 23.9 | 78.8 | 48.8 | 59.7
17 | NS(=O)(=O)c1cccc(Nc2cc(-c3ccc(F)cc3)n[nH]2)c1 | 19.7 | 2.67 | 12.1 | 1.39 | 2.54 | 5.14 | 4.96 | 3.81 | 5.31 | 0.49 | -8.3 | -1.86 | 1.25 | 4.6 | 10.5 | 5.16 | 12.2
18 | C[C@@H](Oc1cc(-n2cnc3ccc(OC[C@@H](O)CO)cc32)sc1C(N)=O)c1ccccc1Cl | 1.84 | -2.39 | 4.27 | -0.38 | -0.42 | -1.12 | -0.85 | -2.35 | 0.01 | -4.77 | 5.77 | 1.29 | -0.05 | 3.25 | 17.3 | 5.39 | 28.7
19 | Nc1nccc(-c2c(-c3ccc(F)cc3)ncn2CCCN2CCOCC2)n1 | 5.61 | 2.87 | 9.05 | -2.08 | 1.23 | 5.83 | 6.07 | 6.08 | 7.12 | 11.6 | 2.86 | 3.35 | 2.13 | 1.92 | 1.82 | 2.45 | 2.14
